Source: the supplement of paper PMC6411743
± gives the standard deviation of the averaged measurements. About 6,200 targets were measured; listed, in parts, are those with the largest changes and a random draw of the rest.

Compound: Nc1ncnc2c1ncn2[C@@H]1O[C@H](COP(=O)(O)OP(=O)(O)NP(=O)(O)O)[C@@H](O)[C@H]1O [adenylyl imidodiphosphate]
Assay: NP40-soluble protein abundance relative to vehicle (solubility fold change) (ratio); higher = more soluble protein in presence of AMP-PNP
Method in brief: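 Crude Jurkat lysate, prepared by Dounce homogenisation, was exposed to eight concentrations from 0.1 to 10 mM for 10 min at room temperature and then 3 min at 37 °C. Solubilisation used 0.8% NP40 with benzonase for 60 min at 4 °C, followed by ultracentrifugation and TMT labelling of the supernatant for LC-MS/MS. After vsn normalisation of intensities, each value is the fold change against the detergent-processed vehicle within each replicate, across three independent experiments.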

Chain of UniProt Q9UL63 (Q9UL63 whole entry, one chain of several): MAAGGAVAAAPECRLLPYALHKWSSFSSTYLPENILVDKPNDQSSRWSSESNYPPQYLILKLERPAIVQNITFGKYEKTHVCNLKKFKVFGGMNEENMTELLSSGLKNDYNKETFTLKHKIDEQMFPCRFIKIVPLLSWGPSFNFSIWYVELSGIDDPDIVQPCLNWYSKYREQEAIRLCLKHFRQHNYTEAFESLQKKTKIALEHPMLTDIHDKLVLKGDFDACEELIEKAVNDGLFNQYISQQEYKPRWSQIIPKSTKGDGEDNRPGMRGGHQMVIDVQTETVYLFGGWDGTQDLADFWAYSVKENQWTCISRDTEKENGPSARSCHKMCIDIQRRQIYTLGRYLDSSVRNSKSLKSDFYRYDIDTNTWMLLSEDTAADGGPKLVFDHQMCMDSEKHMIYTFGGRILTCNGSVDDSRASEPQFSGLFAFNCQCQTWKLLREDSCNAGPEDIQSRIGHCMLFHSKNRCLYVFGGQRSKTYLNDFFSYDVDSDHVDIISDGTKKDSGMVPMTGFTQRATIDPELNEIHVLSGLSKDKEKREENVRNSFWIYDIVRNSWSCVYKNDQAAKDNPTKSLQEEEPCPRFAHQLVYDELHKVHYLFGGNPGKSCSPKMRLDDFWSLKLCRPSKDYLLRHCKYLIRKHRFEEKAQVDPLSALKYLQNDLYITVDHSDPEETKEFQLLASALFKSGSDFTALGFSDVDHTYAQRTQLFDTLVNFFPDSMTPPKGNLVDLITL
Chain of UniProt Q9UBI9 (Q9UBI9 whole entry): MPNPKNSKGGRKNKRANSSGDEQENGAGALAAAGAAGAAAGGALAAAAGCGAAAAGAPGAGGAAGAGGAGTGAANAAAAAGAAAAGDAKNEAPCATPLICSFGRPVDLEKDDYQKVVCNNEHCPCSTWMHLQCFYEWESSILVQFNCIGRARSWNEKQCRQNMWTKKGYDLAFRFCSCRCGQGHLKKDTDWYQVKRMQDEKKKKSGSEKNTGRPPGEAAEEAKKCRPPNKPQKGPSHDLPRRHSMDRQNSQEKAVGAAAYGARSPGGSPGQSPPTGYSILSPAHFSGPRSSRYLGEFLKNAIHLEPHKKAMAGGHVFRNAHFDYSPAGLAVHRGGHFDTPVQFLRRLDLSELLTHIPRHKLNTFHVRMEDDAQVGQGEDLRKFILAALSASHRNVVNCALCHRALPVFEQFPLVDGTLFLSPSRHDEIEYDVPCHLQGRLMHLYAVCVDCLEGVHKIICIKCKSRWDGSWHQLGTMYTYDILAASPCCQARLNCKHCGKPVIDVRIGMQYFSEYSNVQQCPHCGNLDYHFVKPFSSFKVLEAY
Chain of UniProt Q9NR30 (Q9NR30 whole entry): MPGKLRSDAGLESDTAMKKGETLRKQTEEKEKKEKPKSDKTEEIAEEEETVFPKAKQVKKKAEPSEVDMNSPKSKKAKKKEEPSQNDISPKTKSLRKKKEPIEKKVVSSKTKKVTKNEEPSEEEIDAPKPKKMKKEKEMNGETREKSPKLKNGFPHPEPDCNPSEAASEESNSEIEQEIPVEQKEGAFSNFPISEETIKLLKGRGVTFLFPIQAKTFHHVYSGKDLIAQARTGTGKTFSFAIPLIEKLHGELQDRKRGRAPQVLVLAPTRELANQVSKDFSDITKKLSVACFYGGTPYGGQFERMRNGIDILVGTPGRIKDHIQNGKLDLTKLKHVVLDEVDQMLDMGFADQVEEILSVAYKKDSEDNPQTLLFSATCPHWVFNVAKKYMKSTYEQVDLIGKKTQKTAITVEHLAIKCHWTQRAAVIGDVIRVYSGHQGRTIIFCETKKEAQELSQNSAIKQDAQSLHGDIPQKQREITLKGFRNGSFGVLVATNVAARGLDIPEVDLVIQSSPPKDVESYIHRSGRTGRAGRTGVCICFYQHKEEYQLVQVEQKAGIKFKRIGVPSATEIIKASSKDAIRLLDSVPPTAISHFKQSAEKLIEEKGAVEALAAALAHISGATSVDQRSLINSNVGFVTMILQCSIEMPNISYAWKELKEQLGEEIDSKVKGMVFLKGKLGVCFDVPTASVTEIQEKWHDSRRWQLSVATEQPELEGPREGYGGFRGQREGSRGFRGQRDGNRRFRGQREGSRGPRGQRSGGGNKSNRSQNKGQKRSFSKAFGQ
Chain of UniProt Q9HC52 (Q9HC52 whole entry): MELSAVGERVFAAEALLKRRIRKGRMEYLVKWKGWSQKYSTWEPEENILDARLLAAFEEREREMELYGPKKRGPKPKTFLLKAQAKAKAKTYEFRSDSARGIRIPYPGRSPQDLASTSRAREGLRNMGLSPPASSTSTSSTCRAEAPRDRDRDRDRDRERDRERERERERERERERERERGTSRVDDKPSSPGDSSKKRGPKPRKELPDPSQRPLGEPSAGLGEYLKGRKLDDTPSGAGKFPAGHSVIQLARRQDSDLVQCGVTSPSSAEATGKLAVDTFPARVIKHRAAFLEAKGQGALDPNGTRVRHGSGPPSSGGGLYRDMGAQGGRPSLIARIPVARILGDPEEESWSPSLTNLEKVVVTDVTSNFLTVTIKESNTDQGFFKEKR
Chain of UniProt Q9Y2Y0 (Q9Y2Y0 whole entry): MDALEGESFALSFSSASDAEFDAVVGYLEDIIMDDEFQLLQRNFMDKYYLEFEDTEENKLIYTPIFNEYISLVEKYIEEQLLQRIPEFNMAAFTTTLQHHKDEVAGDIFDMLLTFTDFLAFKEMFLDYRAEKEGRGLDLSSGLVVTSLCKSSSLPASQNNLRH
Chain of UniProt Q9Y5V3 (Q9Y5V3 whole entry): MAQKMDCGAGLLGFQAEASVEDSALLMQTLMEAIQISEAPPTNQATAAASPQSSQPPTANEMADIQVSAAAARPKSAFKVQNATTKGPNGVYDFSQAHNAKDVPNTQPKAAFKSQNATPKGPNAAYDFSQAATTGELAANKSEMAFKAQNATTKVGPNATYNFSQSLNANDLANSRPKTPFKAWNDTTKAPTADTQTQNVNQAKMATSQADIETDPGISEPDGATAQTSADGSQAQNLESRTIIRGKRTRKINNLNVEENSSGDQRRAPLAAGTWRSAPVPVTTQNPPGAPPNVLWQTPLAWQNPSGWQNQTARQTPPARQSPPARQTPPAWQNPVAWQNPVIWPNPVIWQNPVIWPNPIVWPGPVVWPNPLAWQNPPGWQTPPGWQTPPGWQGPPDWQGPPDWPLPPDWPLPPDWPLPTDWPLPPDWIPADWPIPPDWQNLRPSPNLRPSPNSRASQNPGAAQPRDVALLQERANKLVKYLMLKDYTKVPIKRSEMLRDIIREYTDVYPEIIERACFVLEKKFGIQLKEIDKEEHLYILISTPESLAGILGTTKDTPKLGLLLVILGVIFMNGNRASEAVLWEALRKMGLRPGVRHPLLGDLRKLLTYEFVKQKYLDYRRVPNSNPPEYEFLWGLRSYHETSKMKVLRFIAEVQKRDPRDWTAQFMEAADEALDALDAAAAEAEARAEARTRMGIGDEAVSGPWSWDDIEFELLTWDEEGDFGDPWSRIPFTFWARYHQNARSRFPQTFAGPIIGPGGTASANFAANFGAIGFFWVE
Chain of UniProt Q99460 (Q99460 whole entry): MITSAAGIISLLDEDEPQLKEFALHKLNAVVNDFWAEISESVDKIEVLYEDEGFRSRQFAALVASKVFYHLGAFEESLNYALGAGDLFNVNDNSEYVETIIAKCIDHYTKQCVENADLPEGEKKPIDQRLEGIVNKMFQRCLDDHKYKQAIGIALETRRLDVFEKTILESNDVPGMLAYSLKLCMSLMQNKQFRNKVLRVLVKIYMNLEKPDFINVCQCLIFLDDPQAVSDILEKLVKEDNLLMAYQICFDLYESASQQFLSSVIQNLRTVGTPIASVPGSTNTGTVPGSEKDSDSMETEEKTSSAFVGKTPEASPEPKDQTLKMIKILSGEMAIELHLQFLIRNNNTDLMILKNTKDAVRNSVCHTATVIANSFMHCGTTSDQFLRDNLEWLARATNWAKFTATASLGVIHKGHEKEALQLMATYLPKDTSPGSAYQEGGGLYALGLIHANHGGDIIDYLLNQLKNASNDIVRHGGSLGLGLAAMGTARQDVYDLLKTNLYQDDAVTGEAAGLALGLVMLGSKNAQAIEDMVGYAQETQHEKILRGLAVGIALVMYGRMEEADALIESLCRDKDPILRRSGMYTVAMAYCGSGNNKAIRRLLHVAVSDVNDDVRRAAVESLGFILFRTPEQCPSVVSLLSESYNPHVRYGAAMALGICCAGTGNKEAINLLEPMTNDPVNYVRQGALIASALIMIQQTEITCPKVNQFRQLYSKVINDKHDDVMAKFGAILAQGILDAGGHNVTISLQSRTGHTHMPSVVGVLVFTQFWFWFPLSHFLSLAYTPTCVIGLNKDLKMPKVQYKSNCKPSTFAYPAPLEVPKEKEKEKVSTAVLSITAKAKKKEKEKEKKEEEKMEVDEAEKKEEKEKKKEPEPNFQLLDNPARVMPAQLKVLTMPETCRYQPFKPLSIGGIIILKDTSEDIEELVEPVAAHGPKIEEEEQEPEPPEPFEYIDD
Chain of UniProt Q96J01 (Q96J01 whole entry): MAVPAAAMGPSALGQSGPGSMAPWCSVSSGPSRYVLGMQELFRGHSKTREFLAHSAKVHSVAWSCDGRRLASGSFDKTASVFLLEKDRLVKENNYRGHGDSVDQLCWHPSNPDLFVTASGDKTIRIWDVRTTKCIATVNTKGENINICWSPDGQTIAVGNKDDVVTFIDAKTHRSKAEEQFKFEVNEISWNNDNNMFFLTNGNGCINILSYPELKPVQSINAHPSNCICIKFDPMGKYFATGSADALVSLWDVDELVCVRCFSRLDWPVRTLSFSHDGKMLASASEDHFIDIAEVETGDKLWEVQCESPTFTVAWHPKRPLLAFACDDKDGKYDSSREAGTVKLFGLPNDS
Chain of UniProt Q9GZY4 (Q9GZY4 whole entry): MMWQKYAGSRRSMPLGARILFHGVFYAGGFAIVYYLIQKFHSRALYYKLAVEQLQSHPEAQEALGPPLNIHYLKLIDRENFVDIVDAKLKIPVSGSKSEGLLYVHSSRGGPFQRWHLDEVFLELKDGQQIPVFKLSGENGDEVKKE
Chain of UniProt Q9NP97 (Q9NP97 whole entry): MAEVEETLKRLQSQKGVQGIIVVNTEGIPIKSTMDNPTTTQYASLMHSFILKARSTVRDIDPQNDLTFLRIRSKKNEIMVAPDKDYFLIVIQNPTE

Target	NP40-soluble protein abundance (concentration: 1mM)	NP40-soluble protein abundance (concentration: 2mM)	NP40-soluble protein abundance (concentration: 4mM)	NP40-soluble protein abundance (concentration: 6mM)	NP40-soluble protein abundance (concentration: 8mM)	NP40-soluble protein abundance (concentration: 10mM)
UniProt Q9BYX2|Q9BYX2-2	0.981 ± 0.013	0.9921 ± 0.0015	1 ± 0.028	0.985 ± 0.042	0.972 ± 0.012	0.9639 ± 0.0013
CHMP6 (UniProt Q96FZ7)	1.03 ± 0.028	1.05 ± 0.022	1.03 ± 0.038	1.01 ± 0.03	1.02 ± 0.032	0.964 ± 0.033
UniProt Q9Y5V3|Q9Y5V3-2	1 ± 0.08	1 ± 0.059	0.937 ± 0.08	0.869 ± 0.077	0.81 ± 0.027	0.858 ± 0.048
AASS (UniProt Q9UDR5)	0.9781 ± 0.0043	0.935 ± 0.098	0.969 ± 0.035	0.947 ± 0.021	0.979 ± 0.01	0.939 ± 0.027
CCDC115 (UniProt Q96NT0)	0.994 ± 0.046	1.01 ± 0.043	1.01 ± 0.035	1 ± 0.04	0.968 ± 0.06	0.992 ± 0.041
HECA (UniProt Q9UBI9)	0.969 ± 0.029	1 ± 0.017	1.02 ± 0.049	1.034 ± 0.0078	1.06 ± 0.046	1.04 ± 0.024
BCS1L (UniProt Q9Y276)	0.966 ± 0.021	0.874 ± 0.11	0.996 ± 0.024	0.955 ± 0.035	0.982 ± 0.024	0.937 ± 0.035
DDX21 (UniProt Q9NR30)	1.21 ± 0.11	1.25 ± 0.13	1.39 ± 0.23	1.55 ± 0.31	1.66 ± 0.38	1.78 ± 0.4
UniProt Q9HC36	1.05 ± 0.047	1.1 ± 0.088	1.23 ± 0.12	1.37 ± 0.18	1.51 ± 0.22	1.6 ± 0.28
CBX8 (UniProt Q9HC52)	1.08 ± 0.015	1.1 ± 0.04	1.13 ± 0.018	1.23 ± 0.028	1.33 ± 0.062	1.39 ± 0.044
UniProt Q9UPT9|Q9UPT9-2	0.953 ± 0.022	0.953 ± 0.035	0.96 ± 0.025	0.922 ± 0.027	0.936 ± 0.021	0.922 ± 0.02
UniProt Q9Y520|Q9Y520-5|Q9Y520-7|E7EPN9|Q9Y520-4	1.1 ± 0.013	1.2 ± 0.092	1.2 ± 0.05	1.25 ± 0.12	1.29 ± 0.14	1.41 ± 0.17
PSMD1 (UniProt Q99460)	0.902 ± 0.044	0.887 ± 0.06	0.851 ± 0.094	0.863 ± 0.11	0.848 ± 0.098	0.847 ± 0.13
NARS2 (UniProt Q96I59)	0.955 ± 0.032	0.904 ± 0.033	0.927 ± 0.036	1 ± 0.048	1 ± 0.011	0.963 ± 0.066
UniProt Q9UMZ2|Q9UMZ2-5|Q9UMZ2-9	1.02 ± 0.035	1.05 ± 0.064	1.03 ± 0.031	0.978 ± 0.035	0.955 ± 0.021	0.981 ± 0.037
PFDN2 (UniProt Q9UHV9)	1.05 ± 0.084	1.11 ± 0.11	0.986 ± 0.062	0.928 ± 0.1	0.85 ± 0.016	0.941 ± 0.083
RBM27 (UniProt Q9P2N5)	1.04 ± 0.021	1.15 ± 0.062	1.13 ± 0.05	1.24 ± 0.12	1.25 ± 0.11	1.34 ± 0.16
UniProt Q9NVM9	1.03 ± 0.027	1.02 ± 0.04	1.05 ± 0.033	1.02 ± 0.069	1.03 ± 0.075	1.03 ± 0.063

Target	NP40-soluble protein abundance (concentration: 1mM)	NP40-soluble protein abundance (concentration: 2mM)	NP40-soluble protein abundance (concentration: 4mM)	NP40-soluble protein abundance (concentration: 6mM)	NP40-soluble protein abundance (concentration: 8mM)	NP40-soluble protein abundance (concentration: 10mM)
UniProt Q9UL63|C9J7E8|Q9UL63-2	0.984 ± 0.065	0.968 ± 0.061	0.994 ± 0.041	0.937 ± 0.085	0.934 ± 0.092	0.922 ± 0.12
UniProt Q9GZY4	0.995 ± 0.024	0.939 ± 0.041	1.01 ± 0.022	0.977 ± 0.015	0.9936 ± 0.0057	1.01 ± 0.051
UniProt Q96T76|Q96T76-8|Q96T76-9	0.964 ± 0.013	0.929 ± 0.082	0.972 ± 0.032	0.987 ± 0.036	1.002 ± 0.0053	0.9354 ± 0.0075
UNK (UniProt Q9C0B0)	1.071 ± 0.0069	1.12 ± 0.056	1.11 ± 0.021	1.09 ± 0.072	1.1 ± 0.045	1.11 ± 0.033
UniProt Q96K49|Q96K49-2	0.99 ± 0.013	1.01 ± 0.027	0.984 ± 0.026	0.9718 ± 0.005	0.9653 ± 0.0019	0.9716 ± 0.0066
THOC3 (UniProt Q96J01)	1.07 ± 0.069	1.1 ± 0.075	1.17 ± 0.15	1.24 ± 0.16	1.3 ± 0.23	1.34 ± 0.27
ATAD5 (UniProt Q96QE3)	1.03 ± 0.026	1.05 ± 0.046	1.08 ± 0.028	1.08 ± 0.031	1.08 ± 0.022	1.12 ± 0.045
UniProt Q9UHP3|Q9UHP3-1|Q9UHP3-3	0.966 ± 0.013	0.997 ± 0.015	0.975 ± 0.026	0.963 ± 0.023	0.964 ± 0.013	0.971 ± 0.024
DYNLRB1 (UniProt Q9NP97)	0.996 ± 0.011	1.04 ± 0.054	0.977 ± 0.03	1.01 ± 0.018	0.9949 ± 0.0057	1.01 ± 0.02
RAB23 (UniProt Q9ULC3)	0.9714 ± 0.0024	0.9596 ± 0.0092	0.974 ± 0.029	1.01 ± 0.029	1.03 ± 0.044	1 ± 0.018
UniProt Q9Y2Y0|Q9Y2Y0-2	0.982 ± 0.014	0.972 ± 0.026	0.989 ± 0.036	0.988 ± 0.049	0.975 ± 0.032	0.953 ± 0.015
GDE1 (UniProt Q9NZC3)	1.01 ± 0.043	1.02 ± 0.034	1.01 ± 0.03	1.01 ± 0.08	0.995 ± 0.05	1.01 ± 0.06
UniProt Q9ULE6	0.981 ± 0.025	0.96 ± 0.013	1.01 ± 0.02	0.959 ± 0.027	0.957 ± 0.016	0.944 ± 0.025
MRPL53 (UniProt Q96EL3)	0.987 ± 0.06	1.01 ± 0.023	0.986 ± 0.061	0.98 ± 0.045	1 ± 0.063	1 ± 0.066
PUS3 (UniProt Q9BZE2)	1.01 ± 0.013	0.997 ± 0.0053	1 ± 0.026	1.03 ± 0.054	0.978 ± 0.032	0.974 ± 0.019
THRAP3 (UniProt Q9Y2W1)	1.11 ± 0.014	1.23 ± 0.1	1.2 ± 0.034	1.31 ± 0.044	1.32 ± 0.028	1.41 ± 0.03
UniProt Q9H6A9|Q9H6A9-2	1.01 ± 0.016	1.02 ± 0.027	0.98826 ± 0.00019	0.989 ± 0.028	0.9847 ± 0.0089	0.9795 ± 0.0059
